Assay [1] in a line: OV-KATE Cancer Cell Toxicity qHTS against the NCATS CANVASS Library (AID 1347345). Note: potency is the fitted concentration of half-maximal effect. The gist of the method: (§1)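 In this cytotoxicity screen, 1000 cells per well rested 4 hours, then received compound (11 concentrations) for a 72-hour incubation; an ATP-dependent luminescent signal (CellTiter-Glo) was the endpoint.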
On the technique in general: Quantitative high-throughput screening tests each substance at several concentrations.

The nature of assay [2]: HPAF-II Cancer Cell Toxicity qHTS against the NCATS CANVASS Library (AID 1347346). Note: nearly all actives have a fitted effect of over 55% in size. Note: potency is the fitted concentration of half-maximal effect. The gist of the method: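 Using 1000 HPAF-II cells per well, we titrated compounds over 11 concentrations for 72 h at 37 degrees C/5% CO2, with bortezomib as control. Cell survival was quantified by CellTiter-Glo luminescence.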
Assay [3] is described as follows: OV-SAHO Cancer Cell Toxicity qHTS against the NCATS CANVASS Library (AID 1347348). Note: nearly all actives have a fitted effect of over 55% in size. Note: potency is the fitted concentration of half-maximal effect. The gist of the method: as §1
Assay [4] is described as follows: U-118MG Cancer Cell Toxicity qHTS against the NCATS CANVASS Library (AID 1347351). Note: potency is the fitted concentration of half-maximal effect. In short, it runs like this: as §1
A short description of assay [5]: HPAF-II 24hr Apoptosis Induction qHTS against the NCATS CANVASS Library (AID 1347356). In short, it runs like this: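 Using an 11-point qHTS format, HPAF-II cells in DMEM/10% FBS received compounds for 24 h; doxorubicin titration as control. Caspase-3/7 activity quantified by DEVD-luciferase luminescence.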
The nature of assay [6]: HPAF-II 12hr Apoptosis Induction qHTS against the NCATS CANVASS Library (AID 1347358). In short, it runs like this:
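Twelve-hour compound exposure of HPAF-II cells in DMEM with 10% FBS, then luminescent Caspase-Glo 3/7 detection after 15 min at room temperature; doxorubicin control.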

Assay [7] is described as follows: HEK293 24hr Apoptosis Induction qHTS against the NCATS CANVASS Library (AID 1347359). In short, it runs like this: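 Caspase-3/7 activation measured as luminescence from the DEVD-based Caspase-Glo reagent, 15 min at room temperature, following 24-hour compound treatment of HEK293 cells.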
A short description of assay [8]: HPAF-II 18hr Apoptosis Induction qHTS against the NCATS CANVASS Library (AID 1347360). In short, it runs like this: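 HPAF-II cells at 500/well were exposed for 18 h at 37 C to an 11-point compound series. Caspase-3/7 activity was read by Caspase-Glo luminescence after 15 min at RT.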
The target of assay [9] is Luciferin 4-monooxygenase (Photinus pyralis) (UniProt P08659). Briefly: Firefly luciferase counterscreen qHTS: Assay Interference Panel against the NCATS CANVASS Library (AID 1347363). Note: potency is the fitted concentration of half-maximal effect. The gist of the method:
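Luminescence inhibition readout: compounds (11-point qHTS) sat 15 min at room temperature with substrate mix (0.013 mM luciferin and ATP), then firefly luciferase was added and signal read 5 min later.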
On the technique in general: The purpose of a counterscreen is to sort out artefacts and off-target activity.

The nature of assay [10]: qHTS for ATAD5 Agonist screened against the NCATS CANVASS Library (AID 1347367).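 Note: luciferase reporter driven by ATAD5 which rises upon DNA damage.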 In short, it runs like this: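 Luciferase reporter under ATAD5 control, stably integrated in HEK293T cells (2000/well). Compounds (11 points) incubated 16 h at 37C; viability read first by CellTiter-Fluor, then luminescence reporting ATAD5 activation. MMS positive control.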
Assay [11] in a line: MCF7 Cancer Cell Toxicity qHTS against the NCATS CANVASS Library (AID 1347369). Note: potency is the fitted concentration of half-maximal effect. The gist of the method: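 MCF7 cells (500/well) were exposed 72 h at 37 °C to compounds in an 11-point series. Viability was read as ATP content by CellTiterGlo luminescence.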
A short description of assay [12]: qHTS for ATAD5 Antagonist screened against the NCATS CANVASS Library (AID 1347370). Note: nearly all actives have a fitted effect of over 65% in size. Note: potency is the fitted concentration of half-maximal effect. The gist of the method: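 HEK293T-ATAD5 luc reporter, 2000 cells/well; 5hr attach; cpd + 10 uM 5-FUrd; 16hr 37C, 5% CO2. Readouts: CellTiter-Fluor fluorescence (1hr), then Amplite luciferase luminescence (30min RT).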
A short description of assay [13]: J3T Cancer Cell Toxicity qHTS against the NCATS CANVASS Library (AID 1347371). Note: potency is the fitted concentration of half-maximal effect. In short, it runs like this: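 ATP-based cytotoxicity in canine J3T cells: 72 hr exposure at 37C, 11-point titration, CellTiterGlo luminescent detection.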
Assay [14] addresses Nuclear receptor subfamily 1 group I member 3 (Homo sapiens) (UniProt Q14994). Briefly: qHTS for Constitutive Androstane Receptor (CAR) Agonist screened against the NCATS CANVASS Library (AID 1347373).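 Note: every well also contained 1.5 µM PK11195 alongside the test compound.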 In short, it runs like this:
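In an 11-point concentration series, compounds were incubated 24hr with HepG2 cells carrying hCAR and a CYP2B6-2.2kb reporter, with PK11195 at 1.5uM final. A CellTiter-Fluor viability read preceded the ONE-Glo luminescence read.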

Assay [15] is described as follows: 10-beta competent E. coli microbial cell viability qHTS against the NCATS CANVASS Library (AID 1347376). Note: series mostly up to about 46 µM. In short, it runs like this: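 Overnight 37C exposure of 10-beta E. coli (0.2 OD) to an 11-point concentration series; ATP-based luminescence after 20 min room-temperature reagent incubation; daunomycin as control.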
A short description of assay [16]: qHTS for H2AX Agonists against the NCATS CANVASS Library (AID 1347378). Note: potency is the fitted concentration of half-maximal effect. In short, it runs like this:
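CHO-K1 cells (1000/well, overnight at 37C) exposed to compounds at several concentrations for 3 hr at 37C, 0.76% DMSO final. Lysates read by TR-FRET (phospho-H2AX S139 Eu-cryptate antibody / H2AX-d2 antibody) after 24 hr at room temperature; 665/615 nm ratio.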

Assay [17] in a line: qHTS for Inflammasome Signaling Inhibitors: IL-1-beta AlphaLISA screen against the NCATS CANVASS Library (AID 1347379).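 For Potency: secreted IL-1B measured as AlphaLISA emission at 615 nm; potency is the fitted concentration of half-maximal effect.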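 Note: human THP-1 cells primed with LPS then triggered with ATP.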 The gist of the method: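 THP-1, 1 hr compound pre-incubation, then LPS 250 ng/mL + ATP 1.25 mM (final); 16 hr total with compound; IL-1B AlphaLISA, ex 680/em 615 nm; 11-point qHTS, up to 57.5 uM final.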
Assay [18] can be described thus: Cytotoxicity qHTS for assessment of Hepg2 cells membrane integrity screened against the NCATS CANVASS Library (AID 1347387). The gist of the method: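 Membrane damage in HepG2 monolayers was estimated from released LDH, measured with CytoTox-ONE (ex 560/em 590 nm), after 5 hr treatment across 0.59 nM - 46 uM final.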
The nature of assay [19]: Vero-766 cells viability qHTS against the NCATS CANVASS Library: Counterscreen for Zika virus inhibition assay (AID 1347394). Note: nearly all actives have a fitted effect of over 60% in size. Note: potency is the fitted concentration of half-maximal effect. In short, it runs like this: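 Vero 766 cells (1000/well), without Zika virus, were exposed to compounds for 72 h at 37C. Viability was measured by CellTiter Glo luminescence. Media-only wells served as 100% inhibition.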
Assay [20] can be described thus: Viability qHTS for inhibitors of the SERCaMP assay screened against the NCATS CANVASS Library (AID 1347400). Note: nearly all actives have a fitted effect of over 70% in size. Note: potency is the fitted concentration of half-maximal effect. In short, it runs like this: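 Measures loss of viability in SERCaMP reporter SH-SY5Y cells treated for 48 h with compounds; luminescent ATP detection by CellTiter-Glo.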

Our source for the Potency and outcome values is PubChem BioAssay (NCATS).

Inconclusive results are not listed. Active and inactive are the calls of the source. Calls come from the whole dose curve; as a rule, active = well fitted curve in the direction sought with a large enough effect; inconclusive = small, poorly fitted or top-dose-only effect, or another doubt; inactive = no such curve, though single readings can be large; an effect the other way counts as inactive or inconclusive.

Chain of Luciferin 4-monooxygenase (Photinus pyralis) (P08659 whole entry, looked up): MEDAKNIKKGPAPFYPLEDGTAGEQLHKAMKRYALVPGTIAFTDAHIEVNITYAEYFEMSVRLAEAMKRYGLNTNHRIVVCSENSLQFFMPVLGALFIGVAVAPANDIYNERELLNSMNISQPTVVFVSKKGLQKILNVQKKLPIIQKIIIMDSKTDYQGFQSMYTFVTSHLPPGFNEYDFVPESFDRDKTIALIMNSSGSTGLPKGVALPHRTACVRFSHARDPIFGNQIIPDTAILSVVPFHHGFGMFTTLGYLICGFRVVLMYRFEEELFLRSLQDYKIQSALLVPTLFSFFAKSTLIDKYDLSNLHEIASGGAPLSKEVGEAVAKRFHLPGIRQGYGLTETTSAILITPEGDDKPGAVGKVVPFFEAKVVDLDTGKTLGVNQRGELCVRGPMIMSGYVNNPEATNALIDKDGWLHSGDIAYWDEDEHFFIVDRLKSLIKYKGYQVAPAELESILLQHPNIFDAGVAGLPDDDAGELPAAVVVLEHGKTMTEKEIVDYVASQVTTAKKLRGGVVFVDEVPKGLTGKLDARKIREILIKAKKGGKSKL
Chain of Nuclear receptor subfamily 1 group I member 3 (Homo sapiens) (Q14994 whole entry, looked up): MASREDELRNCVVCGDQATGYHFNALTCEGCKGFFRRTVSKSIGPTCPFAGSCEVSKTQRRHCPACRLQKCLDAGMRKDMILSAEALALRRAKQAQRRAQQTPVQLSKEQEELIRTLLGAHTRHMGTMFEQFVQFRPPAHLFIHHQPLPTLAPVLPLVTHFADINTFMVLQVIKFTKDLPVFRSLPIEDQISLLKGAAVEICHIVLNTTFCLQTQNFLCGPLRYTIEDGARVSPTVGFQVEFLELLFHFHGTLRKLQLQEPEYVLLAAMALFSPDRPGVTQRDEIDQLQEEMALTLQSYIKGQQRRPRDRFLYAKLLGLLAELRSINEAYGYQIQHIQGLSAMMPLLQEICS

Take `COc1ccc([C@@H]2c3cc(OC)c(OC)cc3C(=O)C(C)C2C)cc1OC` (stereo partly specified): the Potency result in assay [1], in [2], in assay [3], in [4], in assay [6] and in assay [7] was “inactive” throughout. For the same compound, the Potency result in [8], in assay [9], in assay [10], in [11], in assay [13] and in assay [16] was “inactive” throughout. Besides, the Potency entry in assay [17] and in [19] was “inactive” throughout. The outcome in [5], in assay [14], in [15] and in [18] was inactive. Besides, the Potency in assay [12] was 20.9 µM (active).
As for `C=C(C)CC[C@H](Cc1c(O)cc(O)c2c1O[C@H](c1ccc(O)cc1O)CC2=O)C(=C)C`, the Potency result in assay [1], in assay [2], in [3], in assay [4], in assay [6] and in [7] was “inactive” in each case. For the same compound, the Potency result in assay [8], in [9], in [10], in assay [11], in assay [12] and in assay [13] was “inactive” each time. In addition, the Potency result in [16], in assay [17] and in [20] was “inactive” in each case. The compound was called inactive in assay [5], in assay [14], in assay [15] and in [18]. In addition, the Potency in assay [19] is 23.4 µM (active).
As to `COc1ccc(/C=C2\COc3cc(O)ccc3C2=O)cc1`, the Potency result in [1], in assay [2], in assay [3], in assay [6], in assay [7] and in [8] was “inactive” each time. For the same compound, the Potency entry in assay [10], in assay [11], in assay [12], in assay [13], in [16] and in [19] was “inactive” each time. Also, the outcome in assay [5], in assay [15] and in assay [18] was inactive. Besides, in [9], the Potency was 0.485 µM (active).
Take `C/C1=C/[C@@H](C)[C@H](O)C/C=C/CC/C=C/C(=O)O[C@@H]1[C@H](C)C(=O)/C=C/CC1CC(=O)NC(=O)C1`: the Potency in assay [1] is 18.8 µM (active); in assay [2] it was 13.3 µM (active); in assay [3] it was 8.38 µM (active); in assay [4] it was 21.1 µM (active); in assay [12], 16.6 µM (active); in assay [13], 16.6 µM (active). Further, the Potency was 13.7 µM (active) in assay [17] and 38.1 µM (active) in assay [20]. For the same compound, the result in [5], in assay [14], in assay [15] and in [18] was inactive. The Potency result in assay [6], in assay [7], in assay [8], in [9], in assay [10] and in assay [11] was “inactive” in each case. Further, the Potency entry in assay [16] and in [19] was “inactive” each time.
As for `C=C1C(=O)O[C@H]2C[C@H](C)[C@@H]3CC(=O)C(C)=C3[C@H](O)[C@H]12`, the Potency is 13.3 µM (active) in assay [1]; 13.3 µM (active) in assay [2]; 14.9 µM (active) in [3]; 18.8 µM (active) in assay [4]; 18.6 µM (active) in assay [11]; 13.2 µM (active) in [12]. In addition, the Potency in assay [13] is 23.5 µM (active); in assay [16], 17.2 µM (active); in assay [17] it was 10.9 µM (active); in assay [20], 21.4 µM (active). Further, the result in assay [5], in assay [14] and in assay [15] was inactive. The Potency entry in assay [6], in assay [7], in assay [8], in [9] and in assay [10] was “inactive” each time.
With `CC(C)=CCC/C(C)=C/Cc1c(O)c(CC=C(C)C)c(O)c2c(=O)c3cc(O)ccc3oc12`, the Potency was 2.36 µM (active) in [1]; 13.3 µM (active) in [2]; 10.6 µM (active) in [3]; 21.1 µM (active) in [4]; 16.5 µM (active) in [11]; 13.2 µM (active) in assay [12]. The Potency in assay [19] was 26.3 µM (active). The compound was called inactive in assay [5], in assay [14], in [15] and in assay [18]. Besides, the Potency entry in [6], in [7], in [8], in assay [9], in [10] and in [13] was “inactive” in each case. Further, the Potency result in assay [20] is “inactive”.
